Results as given in PubChem BioAssay (Tox21).
Several values for one entry are separate records, joined by “and”; a condition that tells them apart may be missing. Identical values can stand only once. Results filed as inconclusive are left out. More than one record can exist for a structure, and the calls need not agree. Activity calls are given as the source filed them. Unless noted, calls follow the shape of the dose curve; as a rule, active = well fitted curve in the direction sought with a large enough effect in the repeat runs; inconclusive = weak or mixed curves; inactive = no such curve, though single readings can be large; an effect the other way counts as inactive or inconclusive.

test system: not listed separately; assay: qHTS assay to identify small molecule antagonists of the peroxisome proliferator-activated receptor delta (PPARd) signaling pathway - cell viability counter screen (AID 743213); conditions: PPARd-bla HEK293H viability, CellTiter-Glo luminescence, 17 h; series mostly up to 62 µM; viability change, negative = cytotoxic: at the top concentration; also: nearly all actives have a fitted effect of over 50% in size; also: potency is read from the fitted curve at half-maximal effect
Summary of the method: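 Viability counter-screen, qHTS format: PPARd-bla HEK293H, L165041 300 nM final, 17 h compound exposure at 37 C, CellTiter-Glo luminescence after 30 min RT.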
% is scaled to controls: 0 for no effect and ±100 for the full control effect.

Structure (SMILES)	Potency	viability change, negative = cytotoxic
CC(C)(C)c1ccc(O)c(C(C)(C)C)c1	38.7 µM (active) and 49 µM (active)	–
O	inactive	–
CCC(C)(C)C(=O)O[C@H]1C[C@@H](C)C=C2C=C[C@H](C)[C@H](CC[C@@H]3C[C@@H](O)CC(=O)O3)[C@H]21	inactive	–
CCCCCCCCCCCCCCCCCl	–	18.9% [at 28.9 µM] (inactive)
CC(C)(C)c1ccccc1	–	11.2% (inactive)
NCCO	–	-22.5% (inactive)
NC(N)=NC(=O)Cc1c(Cl)cccc1Cl	–	-14.7% (inactive)
CC(C)CCOCc1ccccc1	–	19.3% (inactive)
O=C(O)Cn1cnnn1	–	2.24% (inactive)
CCC(CO)(CO)COCC(CC)(CO)CO	–	-0.434% (inactive)
CCCN[C@H]1CCc2nc(N)sc2C1	inactive	–
O=C(Nc1ccccc1SSc1ccccc1NC(=O)c1ccccc1)c1ccccc1	12.4 µM (active) and 11 µM (active)	–
O=C1OC2(c3ccc(O)cc3Oc3cc(O)ccc32)c2ccccc21	inactive	–
Oc1c(Cl)cc(Cl)cc1Sc1cc(Cl)cc(Cl)c1O	49.1 µM (active) and 19.5 µM (active)	–
COc1ccc(CCN(C)CCCC(C#N)(c2ccc(OC)c(OC)c2)C(C)C)cc1OC (stereo unspecified)	–	-23.7% (inactive)
CCCCC/C=C/CC1CC(=O)OC1=O (stereo unspecified)	–	8.5% (inactive)
CNCCC(Oc1ccc(C(F)(F)F)cc1)c1ccccc1 (stereo unspecified)	17.2 µM (active) and 21.1 µM (active)	–
c1cc(C(c2ccc(OCC3CO3)cc2)C(c2ccc(OCC3CO3)cc2)c2ccc(OCC3CO3)cc2)ccc1OCC1CO1 (stereo unspecified)	inactive	–
CC(N)=O	–	-7.9% [at 226 µM] (inactive)
COc1ccc(CCN2CCC(Nc3nc4ccccc4n3Cc3ccc(F)cc3)CC2)cc1	3.16 µM (active) and 23.7 µM (active)	–

target: Peroxisome proliferator-activated receptor delta (Homo sapiens) (UniProt Q03181); assay: qHTS assay to identify small molecule antagonists of the peroxisome proliferator-activated receptor delta (PPARd) signaling pathway (AID 743215; active = well fitted inhibition curve with a large enough effect in the signal ratio in the repeat runs, not every such curve was filed as active; the % refers to the signal ratio;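 also: cells stimulated with agonist L165041 at 300 nM final during compound exposure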; also: potency is read from the fitted curve at half-maximal effect); conditions: HEK293H PPARd-UAS-bla, beta-lactamase FRET ratio, antagonist, 17 h; series mostly up to 62 µM; ratio activity, negative = inhibition: at the top concentration
Summary of the method: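 PPARd-bla HEK293H cells (UAS-bla reporter) preincubated 5 h, then given compound plus 300 nM final L165041 agonist for 17 h at 37 C. Beta-lactamase activity read by LiveBLAzer B/G FRET substrate fluorescence after 2 h at room temperature.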

Sequence of Peroxisome proliferator-activated receptor delta (Homo sapiens) (Q03181 whole entry, looked up): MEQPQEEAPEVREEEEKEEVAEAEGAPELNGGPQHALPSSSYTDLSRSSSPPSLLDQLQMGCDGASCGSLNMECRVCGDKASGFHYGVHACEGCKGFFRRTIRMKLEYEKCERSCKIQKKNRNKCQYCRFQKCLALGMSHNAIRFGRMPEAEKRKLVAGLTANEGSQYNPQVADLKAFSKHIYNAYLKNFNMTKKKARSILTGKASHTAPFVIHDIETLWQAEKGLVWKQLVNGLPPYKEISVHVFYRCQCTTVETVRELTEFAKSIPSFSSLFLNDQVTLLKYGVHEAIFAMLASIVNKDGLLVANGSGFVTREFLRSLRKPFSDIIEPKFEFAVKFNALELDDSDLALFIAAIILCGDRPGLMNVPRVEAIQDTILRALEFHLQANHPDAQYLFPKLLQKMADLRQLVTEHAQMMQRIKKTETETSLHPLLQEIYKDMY

Structure (SMILES)	ratio activity, negative = inhibition	Potency
O=C(O)c1cc(Cl)cc(Cl)c1	8.74% (inactive)	–
NC(N)=NC(=O)Cc1c(Cl)cccc1Cl	-36.1% (inactive)	–
O=C(O)Cn1cnnn1	-3.75% (inactive)	–
Oc1c(Cl)cc(Cl)cc1Sc1cc(Cl)cc(Cl)c1O	–	21.9 µM (active) and 17.4 µM (active) and inactive

target: Bile acid receptor (Homo sapiens) (UniProt Q96RI1); assay: qHTS assay to identify small molecule antagonists of the farnesoid-X-receptor (FXR) signaling pathway (AID 743217; active = well fitted inhibition curve with a large enough effect in the signal ratio in the repeat runs, not every such curve was filed as active; the % refers to the signal ratio); conditions: HEK293T FXR-UAS-bla, beta-lactamase ratio, CDCA-stimulated, 16 h; series mostly up to 62.6 µM; activity change, negative = inhibition: at the top concentration
Summary of the method: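 FXR-UAS-bla HEK 293T cells (beta-lactamase reporter) given compound plus chenodeoxycholic acid (50 uM final), 16 h at 37C. LiveBLAzer B/G FRET substrate added for 2 h at room temperature; fluorescence read.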

Sequence of Bile acid receptor (Homo sapiens) (Q96RI1 whole entry, looked up): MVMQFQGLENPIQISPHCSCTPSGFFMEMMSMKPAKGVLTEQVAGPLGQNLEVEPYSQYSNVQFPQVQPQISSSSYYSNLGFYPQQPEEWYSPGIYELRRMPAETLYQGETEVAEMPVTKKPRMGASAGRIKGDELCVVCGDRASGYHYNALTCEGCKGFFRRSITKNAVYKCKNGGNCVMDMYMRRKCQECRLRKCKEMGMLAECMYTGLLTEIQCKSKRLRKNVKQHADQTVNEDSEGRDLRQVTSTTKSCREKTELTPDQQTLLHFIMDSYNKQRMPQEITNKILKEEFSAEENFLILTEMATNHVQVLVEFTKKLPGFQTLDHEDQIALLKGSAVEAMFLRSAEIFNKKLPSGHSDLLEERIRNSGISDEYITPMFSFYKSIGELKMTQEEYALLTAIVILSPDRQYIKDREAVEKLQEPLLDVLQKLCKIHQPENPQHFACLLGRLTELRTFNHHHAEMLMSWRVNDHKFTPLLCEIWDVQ

Structure (SMILES)	activity change, negative = inhibition
N[C@@H]1CONC1=O	9.42% (inactive)
Nc1ccc(O)cc1	0.389% (inactive)
O=C(O)Cn1cnnn1	0.0844% (inactive)

test system: not listed separately; assay: qHTS assay to identify small molecule agonists of the farnesoid-X-receptor (FXR) signaling pathway - cell viability counter screen (AID 743218); conditions: FXR-bla HEK293T viability, CellTiter-Glo luminescence, 16 h; series mostly up to 62.6 µM; viability change, negative = cytotoxic: at the top concentration; also: nearly all actives have a fitted effect of over 45% in size; also: potency is read from the fitted curve at half-maximal effect
Summary of the method: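 FXR-UAS-bla HEK 293T cells exposed to compounds for 16 h at 37C. Cytotoxicity read in the same wells by CellTiter-Glo luminescence after 30 min at room temperature, following the beta-lactamase FRET read.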

Structure (SMILES)	viability change, negative = cytotoxic	Potency
CC(C)(c1ccccc1)c1ccc(Nc2ccc(C(C)(C)c3ccccc3)cc2)cc1	-2.83% (inactive)	–
CN(C)c1ccc(C(=C2C=CC(=[N+](C)C)C=C2)c2ccccc2)cc1	–	437 nM (active) and 2.37 µM (active)
CCN(CC)c1ccc2c(C)cc(=O)oc2c1	–	inactive
O=C(O[C@@H]1Cc2c(O)cc(O)cc2O[C@@H]1c1cc(O)c(O)c(O)c1)c1cc(O)c(O)c(O)c1	9.01% (inactive)	–
Oc1c(Cl)cc(Cl)c(Cl)c1Cc1c(O)c(Cl)cc(Cl)c1Cl	–	21.8 µM (active) and 24.5 µM (active)
CCCCCCCCCCCCCC[P+](CCCC)(CCCC)CCCC	–	19.4 µM (active) and 24.5 µM (active)
CC(C(O)c1ccc(O)cc1)N1CCC(Cc2ccccc2)CC1 (stereo unspecified)	5.88% (inactive)	–
Nc1ccc2cc3ccccc3cc2c1	–	inactive
Cc1cc(C2(c3cc(C)c(O)cc3C)OS(=O)(=O)c3ccccc32)c(C)cc1O	–	inactive
O=C1NCC2(CCN(CCc3ccccc3)CC2)O1	25.8% (inactive)	–
O=C(O)c1cc(Cl)cc(Cl)c1	8.79% (inactive)	–
N[C@@H]1CONC1=O	2.12% (inactive)	–
O=C(Oc1ccccc1)c1ccccc1O	–	inactive
Nc1ccc(O)cc1	–	25.5 µM (active) and inactive
CC(C)(C)NC(=O)[C@@H]1CN(Cc2cccnc2)CCN1C[C@@H](O)C[C@@H](Cc1ccccc1)C(=O)N[C@H]1c2ccccc2C[C@H]1O	–	inactive
O	–	inactive
CCC(C)(C)C(=O)O[C@H]1C[C@@H](C)C=C2C=C[C@H](C)[C@H](CC[C@@H]3C[C@@H](O)CC(=O)O3)[C@H]21	-28.2% (inactive)	–
CCCCCCCCCCCCCCCCCl	-8.36% [at 29.1 µM] (inactive)	–
CC(C)(C)c1ccccc1	11.6% (inactive)	–
NCCO	-15.4% (inactive)	–
CC(C)CCOCc1ccccc1	-17.3% (inactive)	–
O=C(O)Cn1cnnn1	6.74% (inactive)	–
CCC(CO)(CO)COCC(CC)(CO)CO	7.93% (inactive)	–
CCCN[C@H]1CCc2nc(N)sc2C1	–	inactive
O=C(Nc1ccccc1SSc1ccccc1NC(=O)c1ccccc1)c1ccccc1	-4.75% (inactive)	–
O=C1OC2(c3ccc(O)cc3Oc3cc(O)ccc32)c2ccccc21	–	inactive
Oc1c(Cl)cc(Cl)cc1Sc1cc(Cl)cc(Cl)c1O	–	15.5 µM (active)
COc1ccc(CCN(C)CCCC(C#N)(c2ccc(OC)c(OC)c2)C(C)C)cc1OC (stereo unspecified)	13.5% (inactive)	–
CCCCC/C=C/CC1CC(=O)OC1=O (stereo unspecified)	-11.8% (inactive)	–
